Reference: PubChem BioAssay AID1159580 (chemical genetic matrix, 2015)
Out of some 5,500 compounds screened, about 2,000 (36%) were called active. Roughly 18% stayed inconclusive and do not appear here. Rule as the data show it: active = normalized growth mostly below about 0.91 (no sharp cut-off); inconclusive = no clear call, values can overlap the other calls; inactive = mostly above about 0.92. This is one part of the list.

Assay: chemical genetic growth profiling, strain panel (AID 1159580);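 also: tested at 20 µM; growth read once vehicle control cultures reached saturation at 30 °C; 1 = growth at the plate median or of vehicle wells; lower values mean less growth of the strain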
Details: growth OD

Measured: normalized growth

CC(C)CCCC(C)[C@H]1CCC2C3CC=C4C[C@@H](O)CC[C@]4(C)C3CC[C@@]21C (some centres undefined)
inactive: S. cerevisiae deletion strains, locus YJR075W, strain HOC1, hits give low values 1.02 | S. cerevisiae deletion strains, locus YKL009W, strain mrt4, hits give low values 0.99 | S. cerevisiae deletion strains, locus YKL068W, hits give low values 1 | S. cerevisiae deletion strains, locus YKL085W, strain MDH1 (second series), hits give low values 0.999 | S. cerevisiae deletion strains, locus YKL085W, strain MDH1, hits give low values 0.999 | S. cerevisiae deletion strains, locus YKL160W, strain elf1, hits give low values 1.01 | S. cerevisiae deletion strains, locus YKL190W, strain CNB1, hits give low values 1.01 | S. cerevisiae deletion strains, locus YKR001C, strain vps1, hits give low values 0.985 | S. cerevisiae deletion strains, locus YKR026C, strain gcn3, hits give low values 0.988 | S. cerevisiae deletion strains, locus YKR091W, strain srl3, hits give low values 0.981 | S. cerevisiae deletion strains, locus YLL001W, strain dnm1, hits give low values 1 | S. cerevisiae deletion strains, locus YLL026W, hits give low values 0.993 | S. cerevisiae deletion strains, locus YLL041C, strain sdh2, hits give low values 0.968 | S. cerevisiae deletion strains, locus YLR027C, strain aat2, hits give low values 0.981 | S. cerevisiae deletion strains, locus YLR039C, strain RIC1, hits give low values 1.02 | S. cerevisiae deletion strains, locus YLR058C, strain SHM2, hits give low values 1.01 | S. cerevisiae deletion strains, locus YLR102C, strain apc9, hits give low values 0.995 | S. cerevisiae deletion strains, locus YLR113W, strain HOG1, hits give low values 1.04 | S. cerevisiae deletion strains, locus YLR221C, strain rsa3, hits give low values 1.08 | S. cerevisiae deletion strains, locus YLR258W, strain gsy2, hits give low values 1 | S. cerevisiae deletion strains, locus YLR262C, strain YPT6 (second series), hits give low values 0.987 | S. cerevisiae deletion strains, locus YLR262C, strain YPT6, hits give low values 1.02 | S. cerevisiae deletion strains, locus YLR268W, strain sec22, hits give low values 0.963 | S. cerevisiae deletion strains, locus YLR320W, strain mms22, hits give low values 1.01 | S. cerevisiae deletion strains, locus YLR330W, strain CHS5, hits give low values 1.02 | S. cerevisiae deletion strains, locus YLR342W, strain FKS1 (second series), hits give low values 1.02 | S. cerevisiae deletion strains, locus YLR342W, strain FKS1, hits give low values 0.968 | S. cerevisiae deletion strains, locus YLR357W, strain rsc2, hits give low values 0.983 | S. cerevisiae deletion strains, locus YLR370C, strain arc18, hits give low values 0.974 | S. cerevisiae deletion strains, locus YLR371W, strain rom2, hits give low values 0.988 | S. cerevisiae deletion strains, locus YLR384C, strain iki3, hits give low values 0.97 | S. cerevisiae deletion strains, locus YLR418C, strain cdc73, hits give low values 1 | S. cerevisiae deletion strains, locus YML016C, strain PPZ1, hits give low values 1.01 | S. cerevisiae deletion strains, locus YML032C, strain rad52, hits give low values 1 | S. cerevisiae deletion strains, locus YML120C, strain ndi1, hits give low values 0.975 | S. cerevisiae deletion strains, locus YML124C, strain tub3, hits give low values 0.999 | S. cerevisiae deletion strains, locus YMR058W, strain fet3, hits give low values 0.972 | S. cerevisiae deletion strains, locus YMR078C, strain ctf18, hits give low values 0.999 | S. cerevisiae deletion strains, locus YMR125W, strain sto1, hits give low values 0.94 | S. cerevisiae deletion strains, locus YMR129W, hits give low values 0.975 | S. cerevisiae deletion strains, locus YMR205C, strain PFK2, hits give low values 1 | S. cerevisiae deletion strains, locus YMR223W, strain ubp8, hits give low values 1.02 | S. cerevisiae deletion strains, locus YMR231W, strain pep5, hits give low values 0.967 | S. cerevisiae deletion strains, locus YMR263W, strain SAP30, hits give low values 1.02 | S. cerevisiae deletion strains, locus YMR307W, strain GAS1, hits give low values 1.04 | S. cerevisiae deletion strains, locus YNL067W, strain RPL9B, hits give low values 1 | S. cerevisiae deletion strains, locus YNL071W, strain lat1, hits give low values 0.966 | S. cerevisiae deletion strains, locus YNL183C, strain NPR1, hits give low values 0.962 | S. cerevisiae deletion strains, locus YNL209W, strain ssb2, hits give low values 0.98 | S. cerevisiae deletion strains, locus YNL233W, strain BNI4, hits give low values 1.02 | S. cerevisiae deletion strains, locus YNL248C, strain rpa49, hits give low values 0.963 | S. cerevisiae deletion strains, locus YNL250W, strain rad50, hits give low values 1.02 | S. cerevisiae deletion strains, locus YNL271C, strain bni1, hits give low values 0.994 | S. cerevisiae deletion strains, locus YNL298W, strain CLA4, hits give low values 0.995 | S. cerevisiae deletion strains, locus YNL307C, strain MCK1, hits give low values 0.987 | S. cerevisiae deletion strains, locus YNL322C, strain KRE1 (second series), hits give low values 0.964 | S. cerevisiae deletion strains, locus YNL322C, strain KRE1, hits give low values 1.01 | S. cerevisiae deletion strains, locus YNR049C, strain mso1, hits give low values 0.981 | S. cerevisiae deletion strains, locus YNR052C, strain pop2, hits give low values 0.99 | S. cerevisiae deletion strains, locus YOL012C, strain htz1 0.694 | S. cerevisiae deletion strains, locus YOL147C, strain pex11, hits give low values 0.99 | S. cerevisiae deletion strains, locus YOR001W, strain rrp6, hits give low values 0.99 | S. cerevisiae deletion strains, locus YOR061W, strain CKA2, hits give low values 1.01 | S. cerevisiae deletion strains, locus YOR069W, strain VPS5, hits give low values 1.01 | S. cerevisiae deletion strains, locus YOR070C, strain gyp1, hits give low values 1.07 | S. cerevisiae deletion strains, locus YOR080W, strain dia2, hits give low values 0.991 | S. cerevisiae deletion strains, locus YOR083W, strain WHI5, hits give low values 1.03 | S. cerevisiae deletion strains, locus YOR106W, strain vam3, hits give low values 0.988 | S. cerevisiae deletion strains, locus YOR136W, strain idh2, hits give low values 0.99 | S. cerevisiae deletion strains, locus YOR144C, strain elg1, hits give low values 0.986 | S. cerevisiae deletion strains, locus YOR184W, strain ser1, hits give low values 0.984 | S. cerevisiae deletion strains, locus YOR231W, strain MKK1, hits give low values 1.03 | S. cerevisiae deletion strains, locus YOR265W, strain rbl2, hits give low values 0.989 | S. cerevisiae deletion strains, locus YOR270C, strain vph1, hits give low values 0.901 | S. cerevisiae deletion strains, locus YOR290C, strain snf2, hits give low values 0.987 | S. cerevisiae deletion strains, locus YOR316C, strain cot1, hits give low values 0.987 | S. cerevisiae deletion strains, locus YPL051W, strain arl3, hits give low values 1.03 | S. cerevisiae deletion strains, locus YPL055C, strain LGE1, hits give low values 1.03 | S. cerevisiae deletion strains, locus YPL078C, strain atp4, hits give low values 0.98 | S. cerevisiae deletion strains, locus YPL106C, strain sse1, hits give low values 0.999 | S. cerevisiae deletion strains, locus YPL240C, strain hsp82, hits give low values 0.985 | S. cerevisiae deletion strains, locus YPL241C, strain CIN2, hits give low values 1.01 | S. cerevisiae deletion strains, locus YPL256C, strain CLN2, hits give low values 1.01 | S. cerevisiae deletion strains, locus YPR119W, strain clb2, hits give low values 0.992 | S. cerevisiae deletion strains, locus YPR141C, strain kar3, hits give low values 0.995 | S. cerevisiae deletion strains, locus YPR163C, strain tif3, hits give low values 0.988 | S. cerevisiae deletion strains, locus YPR167C, strain met16, hits give low values 0.995 | S. cerevisiae deletion strains, strain wtn01, hits give low values 0.972 | S. cerevisiae strains, strain wild type, hits give low values 1
